Experimental data reported in the supplement of paper PMC3334620.
Whole data set: some 33,000 sequences, median “E-score (-0.5 to 0.5)” near -0.0014, cut for the highest 2% near 0.25. For the sample, the highest values were picked, then their nearest neighbours and some sequences at random.

Target: T1, Cad1 (UniProt P24813)
T1 sequence: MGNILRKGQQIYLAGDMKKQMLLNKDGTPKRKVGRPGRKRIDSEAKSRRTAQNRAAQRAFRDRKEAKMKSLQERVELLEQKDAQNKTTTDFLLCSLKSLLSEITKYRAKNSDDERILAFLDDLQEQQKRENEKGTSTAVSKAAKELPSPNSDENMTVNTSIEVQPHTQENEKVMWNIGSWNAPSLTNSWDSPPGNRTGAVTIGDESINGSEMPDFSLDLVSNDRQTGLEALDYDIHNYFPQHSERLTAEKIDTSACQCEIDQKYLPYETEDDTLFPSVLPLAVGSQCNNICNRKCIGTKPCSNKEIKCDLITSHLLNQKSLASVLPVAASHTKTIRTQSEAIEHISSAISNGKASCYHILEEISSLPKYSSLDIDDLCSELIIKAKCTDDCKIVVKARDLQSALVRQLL
Test: PBM E-score (8-mer binding enrichment) (E-score (-0.5 to 0.5)); higher = stronger / more preferred TF binding
Conditions: protein concentration: 100 nM; construct: GST-full length
Procedure: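 Universal 'all 10-mer' protein binding microarrays (Agilent AMADID 015681) probed with GST-tagged S. cerevisiae TFs (full-length or DBD) made by in vitro transcription/translation (PURExpress), about 100-200 nM. Bound TF was detected with fluorescent anti-GST. Each ungapped 8-mer (which stands for itself and its reverse complement) is scored by the PBM enrichment score (E-score), a modified Wilcoxon-Mann-Whitney statistic from -0.5 to +0.5, computed with the Universal PBM Analysis Suite. Scale: above 0.35 generally sequence-specific binding.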

**Q.** For ATACTCTA, which “PBM E-score” value is on record?
**A.** -0.0262

**Q.** For CGAAAAGC, which “PBM E-score” value is on record?
**A.** -0.143

**Q.** For TCTTATAA, which “PBM E-score” value is on record?
**A.** 0.0694

**Q.** How did the “PBM E-score” value turn out when GTTAATCA was run?
**A.** 0.318

**Q.** How did the “PBM E-score” value turn out when AACGATAG was run?
**A.** 0.0593

**Q.** Which “PBM E-score” value does the source give for CCTGATTA here?
**A.** 0.31

**Q.** With AGAGAGGC as the sequence, how does the “PBM E-score” value read?
**A.** -0.297

**Q.** How did the “PBM E-score” value turn out when TCCGCTCA was run?
**A.** -0.195

**Q.** Which “PBM E-score” value does the source give for ATGTTTTA here?
**A.** 0.0134

**Q.** For AATCATAC, which “PBM E-score” value is on record?
**A.** 0.0986

**Q.** With AACAGCGC as the sequence, how does the “PBM E-score” value read?
**A.** 0.0746

**Q.** With ATTGGTAA as the sequence, how does the “PBM E-score” value read?
**A.** 0.257

**Q.** Which “PBM E-score” value does the source give for ATAAACAC here?
**A.** 0.15

**Q.** With GTATCTGA as the sequence, how does the “PBM E-score” value read?
**A.** 0.0184

**Q.** For CGGCGCGC, which “PBM E-score” value is on record?
**A.** 0.258

**Q.** AACCCCAT was tested. Which “PBM E-score” value did it give?
**A.** -0.107

**Q.** TGAAAACA was tested. Which “PBM E-score” value did it give?
**A.** 0.131

**Q.** ACATTTAA was tested. Which “PBM E-score” value did it give?
**A.** 0.253

**Q.** GATTACTA was tested. Which “PBM E-score” value did it give?
**A.** 0.392

**Q.** AGATCCTG was tested. Which “PBM E-score” value did it give?
**A.** -0.0555

**Q.** For CTTGGGGA, which “PBM E-score” value is on record?
**A.** 0.0866

**Q.** CTGGCCAG was tested. Which “PBM E-score” value did it give?
**A.** -0.159

**Q.** With CAAACCGG as the sequence, how does the “PBM E-score” value read?
**A.** -0.0831

**Q.** How did the “PBM E-score” value turn out when CGTAGATA was run?
**A.** 0.113

**Q.** CGCGAAGC was tested. Which “PBM E-score” value did it give?
**A.** 0.219

**Q.** Which “PBM E-score” value does the source give for GTACTTCA here?
**A.** 0.251

**Q.** With CGCGCGCC as the sequence, how does the “PBM E-score” value read?
**A.** 0.254

**Q.** How did the “PBM E-score” value turn out when AAGATGTC was run?
**A.** -0.188

**Q.** How did the “PBM E-score” value turn out when ACAACCAT was run?
**A.** 0.281

**Q.** ATAATTCC was tested. Which “PBM E-score” value did it give?
**A.** -0.00553

**Q.** Which “PBM E-score” value does the source give for GCTTAGCC here?
**A.** -0.148

**Q.** Which “PBM E-score” value does the source give for ACGCGGCC here?
**A.** -0.0773

**Q.** How did the “PBM E-score” value turn out when ATGTGCCC was run?
**A.** -0.071

**Q.** For GTTAATTA, which “PBM E-score” value is on record?
**A.** 0.23

**Q.** ATCGATCG was tested. Which “PBM E-score” value did it give?
**A.** 0.188

**Q.** How did the “PBM E-score” value turn out when GTTACGAA was run?
**A.** 0.17

**Q.** CTCGAAGC was tested. Which “PBM E-score” value did it give?
**A.** 0.00892

**Q.** With ATAACTAA as the sequence, how does the “PBM E-score” value read?
**A.** 0.146

**Q.** With ATGCGCAT as the sequence, how does the “PBM E-score” value read?
**A.** 0.334

**Q.** For GGAGCAAC, which “PBM E-score” value is on record?
**A.** -0.0625

**Q.** Which “PBM E-score” value does the source give for ATTTGTAG here?
**A.** 0.0654

**Q.** CCTTGTAA was tested. Which “PBM E-score” value did it give?
**A.** 0.049

**Q.** With CAACGCGC as the sequence, how does the “PBM E-score” value read?
**A.** 0.311

**Q.** For AAACTAAA, which “PBM E-score” value is on record?
**A.** 0.141

**Q.** Which “PBM E-score” value does the source give for ACTTCAGG here?
**A.** -0.041

**Q.** Which “PBM E-score” value does the source give for CTTGTTAA here?
**A.** -0.0916

**Q.** How did the “PBM E-score” value turn out when AATCCGGC was run?
**A.** 0.104

**Q.** With CTAACGGC as the sequence, how does the “PBM E-score” value read?
**A.** 0.00942

**Q.** For ATGTAACA, which “PBM E-score” value is on record?
**A.** 0.168

**Q.** How did the “PBM E-score” value turn out when ACCACGGA was run?
**A.** -0.141

**Q.** With AAACGAAT as the sequence, how does the “PBM E-score” value read?
**A.** 0.017

**Q.** How did the “PBM E-score” value turn out when CTGAGTAA was run?
**A.** 0.254

**Q.** With ACTTACAT as the sequence, how does the “PBM E-score” value read?
**A.** 0.0914

**Q.** With GGCTAGCA as the sequence, how does the “PBM E-score” value read?
**A.** -0.135

**Q.** For CGTAAACA, which “PBM E-score” value is on record?
**A.** 0.256

**Q.** AAGGGACG was tested. Which “PBM E-score” value did it give?
**A.** -0.195

**Q.** Which “PBM E-score” value does the source give for CGATGAAG here?
**A.** -0.0787

**Q.** With CAGCTGAC as the sequence, how does the “PBM E-score” value read?
**A.** 0.182

**Q.** Which “PBM E-score” value does the source give for GGACGTCA here?
**A.** -0.159

**Q.** With AGAACTAG as the sequence, how does the “PBM E-score” value read?
**A.** -0.146

**Q.** For CTTAATTC, which “PBM E-score” value is on record?
**A.** 0.177

**Q.** With AGTATTAG as the sequence, how does the “PBM E-score” value read?
**A.** 0.299

**Q.** With CGAACGCC as the sequence, how does the “PBM E-score” value read?
**A.** -0.0886

**Q.** How did the “PBM E-score” value turn out when CTTAATAA was run?
**A.** 0.383

**Q.** How did the “PBM E-score” value turn out when CCGATGGC was run?
**A.** -0.118

**Q.** Which “PBM E-score” value does the source give for ATATCGCC here?
**A.** 0.0776

**Q.** GGCGCGCA was tested. Which “PBM E-score” value did it give?
**A.** 0.195

**Q.** Which “PBM E-score” value does the source give for AACGGATG here?
**A.** -0.0154

**Q.** With AAGCCTCG as the sequence, how does the “PBM E-score” value read?
**A.** -0.00547

**Q.** Which “PBM E-score” value does the source give for ATTATATC here?
**A.** 0.0433

**Q.** With ACAAAGTA as the sequence, how does the “PBM E-score” value read?
**A.** 0.193

**Q.** For CAGAGACG, which “PBM E-score” value is on record?
**A.** 0.0945

**Q.** How did the “PBM E-score” value turn out when CCTGACTC was run?
**A.** -0.139

**Q.** How did the “PBM E-score” value turn out when CTTGCAAA was run?
**A.** 0.105

**Q.** With ATGACGAA as the sequence, how does the “PBM E-score” value read?
**A.** 0.145

**Q.** With CCCCAAGG as the sequence, how does the “PBM E-score” value read?
**A.** -0.307

**Q.** Which “PBM E-score” value does the source give for AATGGACT here?
**A.** 0.0697

**Q.** For ATAATCCA, which “PBM E-score” value is on record?
**A.** 0.252

**Q.** With ATATCAAG as the sequence, how does the “PBM E-score” value read?
**A.** 0.251

**Q.** With ACTCGCAT as the sequence, how does the “PBM E-score” value read?
**A.** 0.101

**Q.** How did the “PBM E-score” value turn out when GTTTAATA was run?
**A.** 0.189

**Q.** Which “PBM E-score” value does the source give for CTTAATGA here?
**A.** 0.00816

**Q.** How did the “PBM E-score” value turn out when TGAACTAA was run?
**A.** -0.063

**Q.** GACGTTAA was tested. Which “PBM E-score” value did it give?
**A.** 0.245

**Q.** For ATAATCCC, which “PBM E-score” value is on record?
**A.** -0.033

**Q.** AATTGATC was tested. Which “PBM E-score” value did it give?
**A.** -0.0161

**Q.** How did the “PBM E-score” value turn out when CTTAAGGA was run?
**A.** 0.0352

**Q.** Which “PBM E-score” value does the source give for ATACATAC here?
**A.** -0.195

**Q.** How did the “PBM E-score” value turn out when AAGAGCTG was run?
**A.** 0.0198

**Q.** How did the “PBM E-score” value turn out when AAATGATA was run?
**A.** 0.214

**Q.** CCGGAACA was tested. Which “PBM E-score” value did it give?
**A.** 0.108

**Q.** Which “PBM E-score” value does the source give for GGTCGACC here?
**A.** 0.263

**Q.** ATAAGCAT was tested. Which “PBM E-score” value did it give?
**A.** 0.0827

**Q.** Which “PBM E-score” value does the source give for CTAGACCA here?
**A.** 0.00762
